# Assay outcomes as filed in PubChem BioAssay.
# Giardia FBPA inh: inhibitors of Giardia lamblia fructose-1,6-bisphosphate aldolase; purified Giardia FBPA; A8B2U2; Potency, µM (titrated, usually from 59.6 µM), actives largely listed as inhibitors; hit rate 0.71% among 290,000; AID 2451; note: nearly all actives have a fitted effect of over 55% in size
# Target sequence (A8B2U2 whole entry, looked up): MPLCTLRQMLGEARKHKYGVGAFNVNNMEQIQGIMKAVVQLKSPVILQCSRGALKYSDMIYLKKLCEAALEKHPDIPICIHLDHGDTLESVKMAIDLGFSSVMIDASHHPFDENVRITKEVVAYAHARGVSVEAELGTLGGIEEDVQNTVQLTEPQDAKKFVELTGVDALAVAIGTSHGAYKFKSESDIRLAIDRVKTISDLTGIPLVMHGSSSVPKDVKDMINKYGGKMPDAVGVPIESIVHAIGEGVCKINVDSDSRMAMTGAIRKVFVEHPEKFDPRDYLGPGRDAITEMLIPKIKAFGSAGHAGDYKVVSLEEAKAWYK
#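 40 nM FBPA preincubated 10 min at RT with compound (up to 57.5 uM final), then substrate plus GAPDH/TPI/NAD/arsenate coupling and diaphorase/resazurin added. Fluorescence read after 20 min at RT, 525/598 nm.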
# VACV Venus inh: inhibitors of vaccinia virus (Venus reporter) | Potency, µM (series often up to 36.5 µM), hits mostly inhibitors | AID 720580 | hit rate 0.46% among 330,000 | Vaccinia virus Venus reporter expression, fluorescence; calls by dose curve; tested in A549 cells; note: nearly all actives have a fitted effect of over 30% in size
# FMDV antiviral: blocks foot and mouth disease virus; Potency, µM (highest dose often 57.9 µM), actives largely listed as inhibitors; FMDV antiviral cell-based qHTS; hit rate 1.2% among 410,000; calls by dose curve; tested in HEK293T cells; note: read-out not given here; nearly all actives have a fitted effect of over 45% in size
# VACV mCherry inh: inhibitors of vaccinia virus infection (mCherry reporter signal). Vaccinia virus mCherry reporter infection, fluorescence. Potency, µM (titrated, usually from 36.5 µM), actives largely listed as inhibitors. hit rate 0.63% among 310,000. AID 720579; calls by dose curve; tested in A549 cells; note: nearly all actives have a fitted effect of over 35% in size
# HCV inh: inhibitors of hepatitis C virus infection; Huh7.5.1 HCVcc-Cre infection, luciferase reporter, 44 h; Potency, µM (top dose mostly 41.8 µM), most hits filed as inhibitors; hit rate 3.4% among 340,000; AID 651820
#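 Cells (1,000/well) were plated 4 h before compound, then infected with HCVcc-Cre virus (~0.5 moi). After 44 h further culture, infection was read as luciferase luminescence following a 15 min substrate incubation at room temperature.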
# HCMV antiviral: human cytomegalovirus inhibition. HFF cells, HCMV-luciferase reporter, 72 h; active compounds read low. activity change, negative = inhibition, % at 57.5 µM. hit rate 4.5% among 410,000; in the data active = activity change below about -60%; inconclusive = no clear call, values can overlap the other calls; inactive = above about -39%
#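 HFF cells seeded 16 h at 37C, treated with compounds, infected with luciferase-reporter HCMV at MOI 1 PFU/cell; luciferase read at 72 h post infection, normalized to buffer-only and Salinomycin controls.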
# Hits are given with their value; – = inactive; ? = inconclusive; · = no result given; ! = a repeat was not active; [ ] = dose if it differs, or a comment. The list is not random: actives were taken first. Their share in the collection is about 7.5%. Unless noted, calls come from the whole dose curve; as a rule, active = well fitted curve in the direction sought with a large enough effect; inconclusive = small, poorly fitted or top-dose-only effect, or another doubt; inactive = no such curve, though single readings can be large; an effect the other way counts as inactive or inconclusive.
SMILES,Giardia FBPA inh,VACV Venus inh,FMDV antiviral,VACV mCherry inh,HCV inh,HCMV antiviral
CC(C(=O)NC1CCCCC1)N(Cc1ccccc1)C(=O)c1snc(C(N)=O)c1N (stereo not given),–,–,–,–,–,–
COc1ccc(C(=O)OCC(=O)Nc2ccc(Cl)c(C(F)(F)F)c2)c(OC)c1OC,–,–,–,–,?,-62
CCc1ccc(C(=O)/C=C/c2ccc([N+](=O)[O-])o2)cc1,–,–,35µM,–[1.46 µM],–,–
CC(C)(C)N1C(=O)[C@H]2[C@@H](c3ccc(Br)cc3)N3C(=O)N(c4ccc(Br)cc4)C(=O)[C@@]3(Cc3ccccc3)[C@H]2C1=O,–,–,–,–,7.9µM,·
Cc1cccc(Cn2c(SCc3ccc(C(=O)NC4CCCC4)cc3)nc3cccnc32)c1,·,–,–,–,·,–
CN(C)CCSc1nc(O)c(-c2ccccc2)c(=O)n1-c1ccccc1,–,–,–,–,–,–
C[C@]12CCC3C(CC[C@@H]4CC(=O)CC[C@]34C)C1CC[C@@H]2O (stereo not given in full),·,–,–,?,–,–
CCCCCOC(=O)CSc1nc2sc3c(c2c(=O)n1Cc1ccccc1)CC(C)(CC)OC3 (stereo not given),·,–,–,–,·,–
Cc1cccc2c(=O)[nH]c3c(-c4nc(-c5ccc(Cl)cc5)cs4)c(O)cn3c12,·,–,·,–,·,·
O=C(Cc1csc(Nc2nc(=S)[nH]c3ccccc23)n1)NCCCN1CCN(c2ccccc2F)CC1,–,?,–,?,4µM,-98
CC(=O)OC(C)(C)/C=C/C(=O)C(C)(O)C1C(O)CC2(C)C3CC=C4C(CC(O)C(=O)C4(C)C)C3(C)C(=O)CC12C (stereo not given),·,39.8µM,31.6µM,?,?,-97.8
CCn1ncc(Br)c1C(=O)Nc1ccc(Cl)cn1,–,–,–,–,–,-64.7
CCC(C)NC(=O)c1cccc(NC(=O)c2nsc3ccccc23)c1 (stereo not given),·,–,–,–,·,–
CC(=O)NC(c1cccc(F)c1)c1nc(-c2cccs2)cs1 (stereo not given),·,–,–,–,·,–
CC(=O)OC(C)(C)/C=C/C(=O)[C@](C)(O)[C@H]1[C@H](O)C[C@@]2(C)[C@@H]3CC=C4[C@H](C[C@H](O)C(=O)C4(C)C)[C@]3(C)C(=O)C[C@]12C,–,8.91µM,17.8µM,?,–,·
N#Cc1c(N)n(CCNC(=O)c2cccs2)c2nc3ccccc3nc12,?,–,–,–[1.46 µM],–,–
NC(=S)N/N=C/c1cccc(Br)c1,–,0.891µM,–,?,?,–
COc1cc(N(Cc2ccccc2)Cc2ccccc2)c2ncn(C(C)C)c2c1,·,–,–,–,11µM,-87
CC(C)CNc1ncnc2c1sc1nc(N3CCOCC3)c3c(c12)CC(C)(C)OC3,–,–,–,·,?,–
CN1CCC(=C2c3ccccc3CC(=O)c3sccc32)CC1,–,–,?,–,?,-65!
Cc1cccc(CNC(=O)c2cnc3sc(N4CCOCC4)nn3c2=O)c1,·,–,–,–,·,–
CCOC(=O)CCc1ccc(NC(=O)/C=C/c2ccc([N+](=O)[O-])o2)cc1,·,13µM,25µM,?,?,–
Fc1ccc(CNC(=S)Nc2ccc(Cl)cc2)cc1,–,?,–,–[1.46 µM],–,?
C=CCn1nc([N+](=O)[O-])nc1Sc1cccc2cccnc12,–,8.9µM,?,7.9µM,?,·
CC(NC(=O)c1ccccc1F)C1CC1 (stereo not given),–,–,–,–,–,–
SMILES,Giardia FBPA inh,VACV Venus inh,FMDV antiviral,VACV mCherry inh,HCV inh,HCMV antiviral
Cc1ccc(S(=O)(=O)c2nc(S(C)(=O)=O)sc2N(C)C)cc1,–,11µM,–,–[1.46 µM],–,–
CCc1ccc(NC(=O)c2cnn(-c3ccccc3)c2C2CCNCC2)cc1,–,·,–,·,–,?
CCOc1ccccc1C(=O)N[C@H](C(=O)OCc1cc(=O)oc2cc(C)ccc12)C(C)C,–,?,–,?,10µM,–
C=CCNc1nc(NCc2ccc(NC(C)=O)cc2)c2sc(-c3ccccc3)cc2n1,·,16µM,–,–,·,–
Cc1ccc(N2C(=O)N3[C@H](c4ccc(Br)cc4)[C@@H]4C(=O)N(C(C)(C)C)C(=O)[C@@H]4[C@]3(C)C2=O)cc1,–,–,–,–,?,-85
Cc1cc(/C=C2/C(=O)NN(c3ccccc3)C2=O)c(C)n1-c1ccc(O)cc1,–,–,18µM,–,?,-86
COc1ccc(-n2cc(-c3ccccc3)nc2SC)cc1,–,·,–,·,?,–
